IDE exosite inh – insulin-degrading enzyme (human) exo-site inhibition. P14735. purified IDE, FL-6b probe fluorescence polarization; hits give low values. z-score at 20 µM. 6.3% of 17,000 active;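 active means z-score of -3 or lower, meaning strong loss of probe binding signal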;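 further: His-tagged human IDE residues 42-1019 made in E. coli with 30 nM FL-6b probe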
Target sequence (P14735 42-1019 limits assumed): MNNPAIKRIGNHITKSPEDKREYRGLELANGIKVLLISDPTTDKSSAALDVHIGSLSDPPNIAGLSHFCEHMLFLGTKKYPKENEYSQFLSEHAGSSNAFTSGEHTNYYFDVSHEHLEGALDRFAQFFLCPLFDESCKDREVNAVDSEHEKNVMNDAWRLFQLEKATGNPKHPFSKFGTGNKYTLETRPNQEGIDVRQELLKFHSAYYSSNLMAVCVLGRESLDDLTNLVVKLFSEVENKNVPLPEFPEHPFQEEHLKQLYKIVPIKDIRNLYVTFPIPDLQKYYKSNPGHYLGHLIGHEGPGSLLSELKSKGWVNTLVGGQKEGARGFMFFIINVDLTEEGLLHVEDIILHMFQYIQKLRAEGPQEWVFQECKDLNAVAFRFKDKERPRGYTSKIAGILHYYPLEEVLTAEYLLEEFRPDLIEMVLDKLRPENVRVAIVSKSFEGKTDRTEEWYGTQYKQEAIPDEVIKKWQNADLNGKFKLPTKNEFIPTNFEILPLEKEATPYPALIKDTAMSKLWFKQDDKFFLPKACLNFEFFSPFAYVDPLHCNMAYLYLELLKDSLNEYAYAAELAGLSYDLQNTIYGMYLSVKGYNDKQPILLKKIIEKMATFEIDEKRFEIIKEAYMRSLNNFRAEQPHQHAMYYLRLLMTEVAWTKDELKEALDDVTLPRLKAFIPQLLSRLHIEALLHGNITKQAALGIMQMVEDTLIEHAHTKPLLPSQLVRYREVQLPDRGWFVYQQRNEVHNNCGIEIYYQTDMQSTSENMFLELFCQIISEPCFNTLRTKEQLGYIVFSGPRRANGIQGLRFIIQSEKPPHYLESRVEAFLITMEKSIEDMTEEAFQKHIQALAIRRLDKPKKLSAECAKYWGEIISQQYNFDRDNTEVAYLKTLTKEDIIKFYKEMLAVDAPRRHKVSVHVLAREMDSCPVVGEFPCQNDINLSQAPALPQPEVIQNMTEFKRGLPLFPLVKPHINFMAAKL
* = called active by the depositor. This excerpt belongs to a sample that is enriched for hits.

SMILES	IDE exosite inh
CN(C)CC(=O)N1C[C@@H]2N[C@H](C1)C2c1ccc(C2=CCCCC2)cc1 (stereo partly drawn)	0.699
O=C(NC1CCCCC1)N1CC(=O)N2[C@H](C1)[C@H](c1ccc(/C=C/c3ccccc3)cc1)[C@@H]2CO	-3.89*
COc1cccc(-c2ccc(C3[C@@H]4CN(S(=O)(=O)Cc5ccccc5)C[C@H]3N4)cc2)c1 (stereo partly drawn)	-0.564
COc1ccc([C@@H]2C/C=C\C[C@@H](c3ccc(F)cc3)NC(=O)CCC(=O)N2)c(OC)c1	-0.636
CCCNC(=O)N1[C@H](CO)[C@H](c2ccc(C#CC3CC3)cc2)[C@H]1CNC	0.686
O=C(c1ccccn1)N1CC(=O)N2[C@H](CO)[C@@H](c3ccc(C#CCc4ccccc4)cc3)[C@H]2C1	-1.88
O=C(Nc1ccc(F)cc1)N1CC(=O)N2[C@H](CO)[C@@H](c3ccc(-c4ccc(F)cc4)cc3)[C@H]2C1	1.39
COCCNC(=O)C[C@@H]1CC[C@H]2[C@@H](COC[C@@H](O)CN2Cc2ccc(Cl)c(Cl)c2)O1	0.0508
O=C(Cc1ccccc1)N1CC(=O)N2[C@@H](CO)[C@@H](c3ccc(C#Cc4ccccc4)cc3)[C@@H]2C1	0.822
CCC(=O)N1CC2(C1)[C@H](c1ccccc1)[C@H](CO)N2CC1CC1	1.49
O=C1CN(Cc2ccccc2)C[C@@H]2[C@H](c3ccc(-c4ccccc4)cc3)[C@H](CO)N12	-1
CCC(=O)N1[C@H](CN(CC)C(=O)c2ccccc2)[C@H](c2ccccc2)[C@@H]1CO	1.15
Cn1cnc(S(=O)(=O)N2CCCCN3[C@H](CO)[C@H](c4ccc(-c5ccc(F)cc5)cc4)[C@H]3C2)c1	1
COc1ccc(CN(C)C[C@@H]2OCCCC[C@@H](C)Oc3ccc(NC(=O)C4CCCCC4)cc3C(=O)N([C@@H](C)CO)C[C@@H]2C)cc1	-0.568
CO[C@H]1CN(C)C(=O)c2cc(NC(=O)Nc3cc(F)ccc3F)ccc2OC[C@@H](C)NC[C@@H]1C	0.0371
COc1ccccc1-c1ccc([C@@H]2[C@H](C#N)N(C(=O)C3CC3)[C@H]2CO)cc1	-5.92*
CC(C)CC#Cc1ccc([C@H]2[C@@H](CO)N3C(=O)CN(C(=O)NC4CCCCC4)C[C@@H]23)cc1	-0.596
CNC(=O)C[C@H]1CC[C@@H]2[C@@H](COc3ccc(NC(=O)c4ccccc4F)cc3C(=O)N2C)O1	0.742
Cc1cccc(S(=O)(=O)N2CCCCN3[C@@H](CO)[C@@H](c4ccc(C#C[C@@H](C)O)cc4)[C@@H]3C2)c1	1.17
CN(C)CC(=O)N1[C@@H](C#N)[C@H](c2ccc(C#CC3CCCCC3)cc2)[C@@H]1CO	-0.471
C[C@H](CO)N1C[C@H](C)[C@H](CN(C)S(=O)(=O)c2ccccc2F)Oc2ncc(/C=C/c3ccccc3)cc2C1=O	-1.73
O=C(Nc1ccc(F)cc1)N1CC(=O)N2[C@H](CO)[C@@H](c3ccc(Br)cc3)[C@@H]2C1	-1.14
OC[C@@H]1[C@@H](c2ccc(C#Cc3ccccc3F)cc2)[C@@H]2CN(CC3CCOCC3)CCCCN12	-0.377
O=C(c1cnccn1)N1CC(=O)N2[C@@H](CO)[C@H](c3ccc(-c4cccc(F)c4)cc3)[C@@H]2C1	-2.26
C[C@@H]1CN([C@@H](C)CO)C(=O)CCCn2nncc2CO[C@H]1CN(C)Cc1ccc(C(=O)Nc2ccccc2N)cc1	-0.559
SMILES	IDE exosite inh
COc1ccc(-c2ccc([C@H]3[C@H](C#N)N(C(=O)C4CCCC4)[C@H]3CO)cc2)cc1	0.474
O=C(c1cccnc1)N1CC(=O)N2[C@@H](CO)[C@@H](c3ccc(-c4ccc(F)cc4)cc3)[C@@H]2C1	0.84
CN(C)C(=O)c1cccc(-c2ccc([C@H]3[C@@H](CO)N4C(=O)CN(C(=O)Cc5ccccc5)C[C@@H]34)cc2)c1	1.56
CS(=O)(=O)N1Cc2cc(C(=O)NCC3CC3)nc(-c3cccc(-c4cncnc4)c3)c2[C@@H]1CCO	0.374
O=C1CNC[C@H]2[C@H](c3ccc(C4=CCCC4)cc3)[C@@H](CO)N12	1.24
O=C(C1CCC1)N1CC(=O)N2[C@H](C1)[C@@H](c1ccc(C#CCc3ccccc3)cc1)[C@@H]2CO	-0.417
COc1cccc(S(=O)(=O)N2CCCCN3[C@@H](CO)[C@@H](c4ccc(-c5cccnc5)cc4)[C@@H]3C2)c1	-6.27*
N#C[C@@H]1[C@H](c2ccc(C#Cc3ccc(F)cc3)cc2)[C@@H](CO)N1C(=O)C1CC1	4.93
COCC#Cc1ccc([C@H]2[C@@H](CO)N3C(=O)CN(C(=O)Nc4ccc(F)cc4)C[C@@H]23)cc1	0.74
CC(C)CC#Cc1ccc([C@H]2[C@H]3CN(C(=O)c4ccc5c(c4)OCO5)CC(=O)N3[C@H]2CO)cc1	1.76
COc1cccc(S(=O)(=O)N2CCCCN3[C@H](C2)[C@@H](c2ccc(-c4cncnc4)cc2)[C@@H]3CO)c1	0.964
CCCC#Cc1ccc([C@@H]2[C@H]3CN(CC4CC4)CCCCN3[C@H]2CO)cc1	2.73
O=C(NC[C@H]1N[C@H](CO)[C@@H]1c1ccccc1)C1CC1	2.97
O=C(C1CCCCC1)N1CC(=O)N2[C@H](CO)[C@H](c3ccc(C#Cc4cccc(F)c4)cc3)[C@@H]2C1	0.658
COc1ccc(-c2ccc([C@H]3[C@H](CO)N4C(=O)CN(C(=O)C5CCC5)C[C@@H]34)cc2)cc1	1.66
O=C(CN1CCOCC1)N1CCCCN2[C@@H](CO)[C@H](c3ccc(-c4ccccc4F)cc3)[C@@H]2C1	-0.34
COc1cccc(-c2ccc([C@@H]3[C@H](CO)N4CCCCN(C(=O)c5ccc(F)cc5)C[C@@H]34)cc2)c1	0.212
COc1cccc(-c2ccc([C@@H]3[C@@H](CO)N4C(=O)CN(C(=O)C5CCC5)C[C@@H]34)cc2)c1	-11.8*
CN(C)C(=O)c1cccc(-c2ccc([C@@H]3[C@H](CO)N4C(=O)CN(C(=O)C5CC5)C[C@@H]34)cc2)c1	3.83
CN(C)CC#Cc1ccc([C@H]2[C@H](CO)N3CCCCN(C(=O)C4CCC4)C[C@@H]23)cc1	2.31
CCCC(=O)N1CC2(C1)CN(Cc1cccnc1)[C@H](CO)c1[nH]c3cc(OC)ccc3c12	-3.05*
O=C(CN1CCOCC1)N1CCCCN2[C@H](CO)[C@@H](c3ccc(/C=C/c4ccccc4)cc3)[C@@H]2C1	-3.73*
Cc1ccccc1-c1ccc([C@@H]2[C@H](CO)N3C(=O)CN(C(=O)c4cccnc4)C[C@@H]23)cc1	-7.2*
CCCNC(=O)N1[C@H](CO)[C@H](c2ccc(-c3cccc(OC)c3)cc2)[C@@H]1C#N	-1.19
O=C(CC1CC1)N1CC(=O)N2[C@H](C1)[C@H](c1ccc(/C=C/c3ccccc3)cc1)[C@@H]2CO	-3.79*
COc1ccc(C#Cc2ccc([C@@H]3[C@@H](CO)N4CCCCN(C(=O)Nc5ccccc5)C[C@@H]34)cc2)cc1	2.07
COc1ccc(-c2ccc([C@H]3[C@H]4CN(C(=O)C5CC5)CC(=O)N4[C@H]3CO)cc2)cc1	-0.253
O=C(C1CCOCC1)N1CC(=O)N2[C@H](C1)[C@H](c1ccc(/C=C/c3ccccc3)cc1)[C@@H]2CO	-3.26*
OC[C@H]1[C@@H](c2ccc(-c3cccnc3)cc2)[C@H]2CN(CC3CC3)CCCCN21	-1.3
Cc1ccc(-c2ccc(C3[C@H]4CNC[C@@H]3N4S(=O)(=O)c3ccccc3)cc2)cc1 (stereo partly drawn)	4.97

Screening results from PubChem BioAssay.
